# Test results: ChEMBL document CHEMBL5606458, “ASAP - ZIKV NS2B-NS3 protease fluorescence single point” (2024)
# Out of some 2,700 compounds screened, about 160 (5.9%) showed an effect of 50% or more. The list comes from a sample in which strong results are over-represented; it also holds similar structures and randomly drawn compounds.
# Target: Nonstructural protein 3 (Zika virus) (UniProt A0A024AXB9)
# [1] = PRVABC59, Concentration 15.0 uM, Number of replicates 1.0
# [2] = PRVABC59, Concentration 50.0 uM, Number of replicates 1.0
# Chain of Nonstructural protein 3 (Zika virus) (A0A024AXB9 as listed by the source): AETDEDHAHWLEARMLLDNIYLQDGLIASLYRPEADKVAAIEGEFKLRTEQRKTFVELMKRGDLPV
smiles,measurement,setting,value
O=C(c1cc(Cl)ccc1NS(=O)(=O)c1ccc(Oc2ccccc2Cl)cc1)N1CCC(N2CCCC2=O)CC1,inhibition,[1],-2.59%
Cn1ccc(CN2CC[C@H](c3c[nH]c4ccccc34)C2)cc1=O,inhibition,"PRVABC59, Concentration 49.5 uM, Number of replicates 2.0, Standard deviation 0.9869168424646743 %",2.74%
same,inhibition,"PRVABC59, Concentration 99.01 uM, Number of replicates 2.0, Standard deviation 1.3893738957347146 %",5.37%
same,inhibition,"PRVABC59, Concentration 198.0 uM, Number of replicates 2.0, Standard deviation 1.456023236095902 %",9.72%
O=C(c1cc(Cl)ccc1NS(=O)(=O)c1ccc(Oc2ccccc2Cl)cc1)N1CCN(Cc2cc(F)ccc2F)CC1,inhibition,[1],17.7%
COc1cc(CNC(=O)c2cc(Cl)ccc2NS(=O)(=O)c2ccc(Oc3ccccc3Cl)cc2)cc(OC)c1OC,inhibition,[1],19.3%
O=Cc1ccc(N2CCC(C(=O)Nc3cccc(Br)c3)CC2)cc1,inhibition,[2],23.9%
O=C(Nc1cc(Cl)c(O)c(Cl)c1)c1cc(Cl)ccc1NS(=O)(=O)c1ccc(Oc2ccccc2Cl)cc1,inhibition,[1],84.9%
O=C(Nc1ccccc1Oc1ccccc1)c1cc(Cl)ccc1NS(=O)(=O)c1ccc(Oc2ccccc2Cl)cc1,inhibition,[1],54.2%
O=C(NCc1noc(-c2ccco2)n1)c1cc(Cl)ccc1NS(=O)(=O)c1ccc(Oc2ccccc2Cl)cc1,inhibition,[1],48.1%
O=C(Nc1ccccc1-c1ccccc1)c1cc(Cl)ccc1NS(=O)(=O)c1ccc(Oc2ccccc2Cl)cc1,inhibition,[1],36.2%
O=C(Nc1cccnc1Br)c1cc(Cl)ccc1NS(=O)(=O)c1ccc(Oc2ccccc2Cl)cc1,inhibition,[1],23%
O=C(Nc1cc(F)c(Br)c(F)c1)c1cc(Cl)ccc1NS(=O)(=O)c1ccc(Oc2ccccc2Cl)cc1,inhibition,[1],23.4%
O=C(Nc1ccc(-c2ccccn2)cc1)c1cc(Cl)ccc1NS(=O)(=O)c1ccc(Oc2ccccc2Cl)cc1,inhibition,[1],58.7%
O=C(Nc1ccc(-c2ccccc2)cc1)c1cc(Cl)ccc1NS(=O)(=O)c1ccc(Oc2ccccc2Cl)cc1,inhibition,[1],26.5%
O=C(NCc1noc(-c2cccs2)n1)c1cc(Cl)ccc1NS(=O)(=O)c1ccc(Oc2ccccc2Cl)cc1,inhibition,[1],51.9%
O=C(Nc1ccccc1I)c1cc(Cl)ccc1NS(=O)(=O)c1ccc(Oc2ccccc2Cl)cc1,inhibition,[1],26.7%
O=C(Nc1cc(Cl)c(F)c(Cl)c1)c1cc(Cl)ccc1NS(=O)(=O)c1ccc(Oc2ccccc2Cl)cc1,inhibition,[1],24.3%
O=C(NCc1ccc(-c2cccs2)cc1)c1cc(Cl)ccc1NS(=O)(=O)c1ccc(Oc2ccccc2Cl)cc1,inhibition,[1],28.5%
O=C(NCCNC(=O)c1cc(Cl)ccc1NS(=O)(=O)c1ccc(Oc2ccccc2Cl)cc1)c1ccccc1Cl,inhibition,[1],25%
NC(=O)[C@H](Cc1ccc(O)cc1)NC(=O)C1CCN(c2ccc(C=O)cc2)CC1,inhibition,[2],27%
O=C(c1cc(Cl)ccc1NS(=O)(=O)c1ccc(Oc2ccccc2Cl)cc1)N1CCC(n2c(=O)[nH]c3ccccc32)CC1,inhibition,[1],15.6%
CC(C)(CO)NC(=O)c1cc(Cl)cc(NC(=O)Cc2cccc(N3CCOCC3)c2)c1,inhibition,"PRVABC59, Concentration 49.5 uM, Number of replicates 2.0, Standard deviation 3.0522593855592395 %",-2.52%
same,inhibition,"PRVABC59, Concentration 99.01 uM, Number of replicates 2.0, Standard deviation 3.368926317951112 %",-0.793%
same,inhibition,"PRVABC59, Concentration 198.0 uM, Number of replicates 2.0, Standard deviation 2.506775358140388 %",0.389%
O=C(c1cc(Cl)ccc1NS(=O)(=O)c1ccc(Oc2ccccc2Cl)cc1)N1CCC[C@H](C(F)(F)F)C1,inhibition,[1],20.5%
CN(Cc1cccc2ccccc12)C(=O)c1cc(Cl)ccc1NS(=O)(=O)c1ccc(Oc2ccccc2Cl)cc1,inhibition,[1],19.1%
O=C(NCCc1c[nH]cn1)[C@@]1(c2ccc(F)cc2)CCCNC1,inhibition,"PRVABC59, Concentration 50.0 uM, Number of replicates 2.0, Standard deviation 1.8533531884648646 %",1.12%
same,inhibition,"PRVABC59, Concentration 100.0 uM, Number of replicates 2.0, Standard deviation 1.243259032729753 %",2.94%
same,inhibition,"PRVABC59, Concentration 200.0 uM, Number of replicates 2.0, Standard deviation 0.45116199355607794 %",1.26%
O=C(Nc1ccc2c(c1)OCCO2)c1cc(Cl)ccc1NS(=O)(=O)c1ccc(Oc2ccccc2Cl)cc1,inhibition,[1],63.8%
O=C(Nc1ccc(I)c(F)c1)c1cc(Cl)ccc1NS(=O)(=O)c1ccc(Oc2ccccc2Cl)cc1,inhibition,[1],37.6%
O=C(Nc1ccc2c(c1)OC(F)(F)O2)c1cc(Cl)ccc1NS(=O)(=O)c1ccc(Oc2ccccc2Cl)cc1,inhibition,[1],50%
Cc1cc(NC(=O)c2cc(Cl)ccc2NS(=O)(=O)c2ccc(Oc3ccccc3Cl)cc2)cc(C)c1Br,inhibition,[1],27.6%
O=C(Nc1ccc(I)cc1)c1cc(Cl)ccc1NS(=O)(=O)c1ccc(Oc2ccccc2Cl)cc1,inhibition,[1],58.1%
O=C(NCc1ccc2c(c1)OCCO2)c1cc(Cl)ccc1NS(=O)(=O)c1ccc(Oc2ccccc2Cl)cc1,inhibition,[1],24.8%
Cc1cc(Br)cc(NC(=O)c2cc(Cl)ccc2NS(=O)(=O)c2ccc(Oc3ccccc3Cl)cc2)c1,inhibition,[1],53.6%
O=C(CNC(=O)c1cc(Cl)ccc1NS(=O)(=O)c1ccc(Oc2ccccc2Cl)cc1)c1ccc([N+](=O)[O-])cc1,inhibition,[1],33%
O=C(Nc1cccc(Br)c1)c1cc(Cl)ccc1NS(=O)(=O)c1ccc(Oc2ccccc2Cl)cc1,inhibition,[1],43.8%
O=C(CNC(=O)c1cc(Cl)ccc1NS(=O)(=O)c1ccc(Oc2ccccc2Cl)cc1)c1ccc(O)cc1,inhibition,[1],52.2%
O=C(CNC(=O)c1cc(Cl)ccc1NS(=O)(=O)c1ccc(Oc2ccccc2Cl)cc1)c1ccccc1F,inhibition,[1],40.7%
O=C(Nc1cccc(I)c1)c1cc(Cl)ccc1NS(=O)(=O)c1ccc(Oc2ccccc2Cl)cc1,inhibition,[1],48.1%
Cc1cc(CO)c2cccc(Nc3cc(O)[nH]n3)c2n1,inhibition,"PRVABC59, Concentration 49.95 uM, Number of replicates 2.0, Standard deviation 1.761368724187627 %",18.3%
same,inhibition,"PRVABC59, Concentration 99.9 uM, Number of replicates 2.0, Standard deviation 1.139118047569397 %",23.8%
Cn1cc(CNC(=O)c2ccccc2-c2cccnc2)cn1,inhibition,"PRVABC59, Concentration 49.5 uM, Number of replicates 2.0, Standard deviation 0.5877340250731194 %",0.299%
same,inhibition,"PRVABC59, Concentration 99.01 uM, Number of replicates 2.0, Standard deviation 0.42986369479040104 %",-0.679%
same,inhibition,"PRVABC59, Concentration 198.0 uM, Number of replicates 2.0, Standard deviation 0.566811449656849 %",-0.69%
O=Cc1ccc(N2CCC(C(=O)N[C@H](CO)[C@H](O)c3ccc([N+](=O)[O-])cc3)CC2)cc1,inhibition,[2],25.6%
N#Cc1ccc(Cl)c(NC(=O)C2CCN(c3ccc(C=O)cc3)CC2)c1,inhibition,[2],23.1%
O=Cc1ccc(N2CCC(C(=O)NCc3ccccc3-n3cccn3)CC2)cc1,inhibition,"PRVABC59, Concentration 10.0 uM, Number of replicates 1.0",21.4%
N=C(N)NC[C@@H]1CCCN(C(=O)[C@H](Cc2ccc(CN)cc2)NC(=O)c2ccccc2)C1,inhibition,"PRVABC59, Concentration 49.5 uM, Number of replicates 2.0, Standard deviation 0.6960698702606968 %",2.68%
same,inhibition,"PRVABC59, Concentration 99.01 uM, Number of replicates 2.0, Standard deviation 1.1872902095434084 %",12.8%
same,inhibition,"PRVABC59, Concentration 198.0 uM, Number of replicates 2.0, Standard deviation 0.3804343133987339 %",26.8%
CN(C)CCN(Cc1ccccc1)C(=O)c1cc(Cl)ccc1NS(=O)(=O)c1ccc(Oc2ccccc2Cl)cc1,inhibition,[1],15.1%
Cc1ccc2ccccc2c1NC(=O)C1CCN(c2ccc(C=O)cc2)CC1,inhibition,[2],19.8%
